# Hits are enriched below; roughly 2.8% of the tested compounds scored in any of these assays.
# LDHA block: LDHA (human) enzyme inhibition. P00338. purified LDHA, NADH/diaphorase-resazurin fluorescence; stronger effect = lower value. activity change, % (values are at about 110 or 230 µM). hit rate 0.15% among 480,000; in the data active = activity change below about -30%; inconclusive = mostly about -25% to -30%;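 also: plate controls were DMSO wells for no effect and wells without enzyme for full effect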
#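 LDH5 2 nM; NADH 0.06 mM, pyruvate 0.2 mM; 200 mM Tris pH 7.4, EDTA, Tween-20; 5 min RT. Detection: diaphorase 0.133 mg/mL + resazurin 37 µM, fluorescence ex540/em590 at 0 and 20 min; normalized to enzyme-free and DMSO wells.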
# pAkt inh: Akt phosphorylation inhibition; Neuro2A IGF-stimulated pAkt S473 HTRF, 20 min; stronger effect = lower value; activity change, % for hits at 50 µM; hit rate 0.32% among 360,000; in the data active = activity change below about -80%; inconclusive = mostly about -51% to -80%; also: % is scaled to controls: 0 for no effect and ±100 for the full control effect
#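 Neuro2A cells in DMEM with 0.5% FBS, overnight at 37 deg C, given compound at single 50 µM final, then IGF (6 nM final) for 20 min at 37 deg C. Lysed; phospho-Akt Ser473 by HTRF after 24 h, 665/615 ratio.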
# PI4K2A inh: PI4K2A (human) kinase inhibition. activity change, negative = inhibition, % at 76.9 µM. Q9BTU6. AID 1346378. hit rate 0.13% among 420,000. purified PI4K2A, ADP-Glo luminescence, 1 h; stronger effect = lower value; in the data active = activity change below about -50%; inconclusive = mostly about -30% to -49%;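 also: -100% = wells without enzyme as full effect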
#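 Compounds are screened against recombinant PI4K2A using PI as substrate and ATP, the latter dispensed at 300 microM. Reactions run one hour at ambient temperature before ADP-Glo detection; full inhibition defined by wells lacking enzyme.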
# DRD3 agonist: D3 dopamine receptor (human) agonism. P35462. D3R DiscoveRx beta-arrestin cells, luminescence, 90 min. max activation, %. hit rate 0.58% among 410,000. AID 652048; in the data active = max activation above about 30%; also: 0% is about no effect
#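 Cells at 1500/well, incubated overnight, then treated with pinned compounds (dopamine as control) for 90 min at 37 degrees C. DiscoveRx reagent added for 30 - 60 minutes at room temperature; luminescence read.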
# RGS4 inhibitor: blocks human RGS4-accelerated GTP hydrolysis; P49798; Transcreener GDP fluorescence polarization, RGS4-accelerated GTP hydrolysis; Potency, µM (highest dose often 114 µM), for the others: at the top dose activity change, negative = inhibition, most hits filed as inhibitors; hit rate 0.039% among 390,000; active = well fitted inhibition curve with a large enough effect; inconclusive = small, poorly fitted or top-dose-only effect; inactive = no such curve, though single readings can be large or run the other way; also: potency is read from the fitted curve at half-maximal effect; % is scaled to controls: 0 for no effect and ±100 for the full control effect; nearly all actives have a fitted effect of over 75% in size
# Target sequence (P49798 whole entry, looked up): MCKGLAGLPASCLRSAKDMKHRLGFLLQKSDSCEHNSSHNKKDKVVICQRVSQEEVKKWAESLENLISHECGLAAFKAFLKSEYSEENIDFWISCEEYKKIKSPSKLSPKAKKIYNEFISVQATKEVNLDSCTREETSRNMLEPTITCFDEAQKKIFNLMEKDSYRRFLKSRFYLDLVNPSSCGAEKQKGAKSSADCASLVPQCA
#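 MLSMR compounds (23 nl, pin-transferred) preincubated 10 min at room temperature with a 500nM (2x) first reagent, then RGS4 at 900nM (2x) plus Transcreener GDP mix added; fluorescence polarization (620/688 nm) read before and after 90 min at 30 °C.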
# D3 antag: blocks the human D3 dopamine receptor. P35462. D3R cells, DiscoveRx beta-arrestin luminescence, antagonist mode; stronger effect = lower value. max response, negative = inhibition, %. hit rate 2.5% among 360,000. AID 652054; in the data active = max response below about -50%; inconclusive = no clear call, values can overlap the other calls; also: % is scaled to controls: 0 for no effect and ±100 for the full control effect
#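 Cells plated overnight at 1500 cells/well, then exposed to library compounds with dopamine controls for 90 minutes at 37 degrees C. DiscoveRx reagent added for 30–60 minutes at room temperature; luminescence read, quantitative HTS format.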
# Numbers without * were called inactive; i = inactive; ? = inconclusive; / = not tested or not shown; ! = not active in a repeat; [ ] = another dose, or the depositor's remark.
SMILES,LDHA block,pAkt inh,PI4K2A inh,DRD3 agonist,RGS4 inhibitor,D3 antag
O=C(Cn1c(-c2cccs2)cc2ccccc21)NCCCN1CCN(c2ccc(F)cc2)CC1,-1,/,2,-4,13%,/
c1ccc(N2CCN(Cc3nnc(-c4ccc5c(c4)OCO5)o3)CC2)cc1,4,/,1,37*,-8%,/
COc1cc2c(-c3ccccc3Cl)nc3c(c(C)nn3-c3ccccc3)c2cc1OC,-2,/,2,59*,-6%,/
COC(=O)c1sccc1NC(=O)c1cc(-c2ccc(C)cc2C)nc2ccccc12,-3,-117%*,-4,7,-8%,23
COc1ccc(-c2c(C)c3ccc(OS(=O)(=O)c4ccc(F)cc4)cc3oc2=O)cc1OC,3,/,/,/,/,/
CN(CC(=O)NCC(F)(F)F)Cc1ccccc1,-3,/,/,/,/,/
O=S(=O)(CCN1CCOC2CCCCC21)c1ccccc1 (stereo not drawn),0,/,/,/,/,/
Clc1ccc2[nH]c3c(c2c1)CNCC3,-10,i,7,-34,-3%,-98*
Cc1ccccc1C(=O)Nc1ccc(Cl)cc1C(F)(F)F,0,/,/,/,/,/
C=C[C@@]1(C)CC(=O)[C@]2(O)[C@@]3(C)[C@@H](O)CCC(C)(C)[C@@H]3[C@H](O)[C@H](OC(C)=O)[C@@]2(C)O1,-4,i,4,36*!,-5%,102
O=C1N(c2ccccc2C(F)(F)F)O[C@@]1(c1ccccc1)C1CCCC1,1,i,0,1,-49%,5
Cc1c(NS(C)(=O)=O)cccc1-c1nc2cccnc2s1,-9,i,-3,1,-19%,-51*
Cc1ccc(OCCCC(=O)Nc2ccc3c(c2)OCO3)cc1,-4,/,1,7,2%,-52*
O=c1c2ccccc2[nH]c(=S)n1CCCN1CCN(c2ccccc2)CC1,-8,i,0,-11,6%,-71*
Oc1ccc(Cl)c2cccnc12,14,i,-16,-17,-19%,-59*
Cc1cccc(-c2cc(C(=O)Nc3ccncc3)c3ccccc3n2)c1,-4,i,-2,35*,13%,100
O=C(NCc1cc(C(F)(F)F)ccc1Cl)c1cccc2c1C(=O)c1ccc(N3CCC(Cc4ccccc4)CC3)cc1S2(=O)=O,-3,i,1,47*,-6%,5
CN(C)CC#CCC(O)(c1ccccc1)C1CCCCC1 (stereo not drawn),-1,i,1,-13,10%,-55*
Cc1cc(C)nc(NC(=O)/C=C/c2ccccc2Cl)n1,-4,i,0,-2,-7%,-23
CNCCOc1ccccc1-c1ccccc1,-16,i,13,-1,-10%,?
CC(C)(C)C(=O)COc1cccc(S(C)(=O)=O)c1,9,/,/,/,/,/
C=CCc1cc(Cl)ccc1OCCOCCNC(C)CC (stereo not drawn),-19,i,5,-16,2%,?
CCCc1cc(=O)oc2cc(OCC(=O)NCC(C)C)ccc12,1,/,/,/,/,/
S=C(Nc1ccccc1)NC1CCN(Cc2ccccc2)CC1,-4,i,4,-19,-12%,-77*
O=C(O)c1c(-c2ccccc2)oc2ccc(O)cc12,-6,i,2,-1,-12%,30
SMILES,LDHA block,pAkt inh,PI4K2A inh,DRD3 agonist,RGS4 inhibitor,D3 antag
CCCCCCc1ccc(Nc2cccc(C)c2)cc1O,-8,/,/,/,/,/
Cc1ccc(C(=O)CN2CCN(c3ccccn3)CC2)c(C)c1,-2,i,10,48*,-20%,11
O=S1(=O)N=C(N2CCN(Cc3ccc4c(c3)OCO4)CC2)c2ccccc21,-6,i,2,-18,25%,-81*
OC(COc1cccc2ccccc12)CN1CCOCC1 (stereo not drawn),-11,i,1,-10,8%,-18
Clc1ccc(N2CCN(Cc3ccco3)CC2)cc1,-16,i,0,-9,-10%,?
O=C(NC1CCCCC1)c1cccc2c1C(=O)c1ccc(N3CCCC3)cc1S2(=O)=O,-4,i,1,24,10%,-1

# Source: PubChem BioAssay (National Center for Advancing Translational Sciences (NCATS))
